{
  "source": "PubChem BioAssay (NCATS)",
  "key": {"[1]": {"assay": "Cell Viability - HepG2 (AID 433; calls by dose curve;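 also: potency is read from the fitted curve at half-maximal effect; potency for ATP loss meaning cytotoxicity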)", "conditions": "qHTS", "method_in_brief": "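HepG2 hepatocellular carcinoma cells (1500/well) were treated with compounds for 40 h at 37 °C in complete medium; intracellular ATP was read by CellTiter-Glo luminescence. Data were normalized to DMSO and 100 uM tamoxifen, and AC50 came from Hill fits.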"}, "[2]": {"assay": "Cellular Toxicity (caspase-3) HepG2 (AID 654)", "conditions": "HepG2 caspase-3 activation, luminescence, 0% = DMSO only, 100% = tamoxifen; series mostly up to 92.2 µM", "method_in_brief": "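HepG2 cells (1500/well) were treated 16 h at 37 °C in complete medium, then caspase 3/7 activity was read by Caspase-Glo luminescence. Data were normalized to DMSO and 100 uM tamoxifen; AC50 came from Hill-equation fits of qHTS concentration-response.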"}, "[3]": {"assay": "Cellular Toxicity (caspase-3) Jurkat (AID 655)", "conditions": "Jurkat caspase-3 activation, luminescence; caspase-3 activation: at 92.2 µM (top of the series), DMSO = 0%, tamoxifen = 100%", "method_in_brief": "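Jurkat cells (5000/well) in complete medium were treated with compounds for 16 hr at 37 °C, then Caspase-Glo 3/7 luminescence was read after 20 min at room temperature. Data normalized to DMSO (basal) and 100 uM tamoxifen (100%); AC50 from Hill fit.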"}, "[4]": {"assay": "Cellular Toxicity (caspase-3) HUV-EC-C (AID 656)", "conditions": "HUV-EC-C cells, caspase-3 activation (apoptosis), vehicle = 0, 100 µM tamoxifen = 100%; series mostly up to 92.2 µM", "method_in_brief": "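HUV-EC-C endothelial cells, 1000/well, were pre-incubated 5 hr at 37°C, then exposed to compounds for 16 hr at 37°C. Caspase-Glo 3/7 luminescence was read after 20 min at room temperature. AC50 came from Hill fits, normalized to DMSO and 100 uM tamoxifen.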"}, "[5]": {"assay": "Cellular Toxicity (caspase-3) BJ (AID 658)", "conditions": "BJ fibroblasts, luminescence, normalized: DMSO 0%, staurosporine 100%; series mostly up to 91.7 µM", "method_in_brief": "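Readout: Caspase-Glo 3/7 luminescence increase in BJ cells after 16 hr treatment at 37 °C. Staurosporine and tamoxifen served as positive controls; AC50 values came from Hill modelling of data normalized to DMSO and 10 uM staurosporine.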"}, "[6]": {"assay": "Cellular Toxicity (caspase-3) NIH 3T3 (AID 666)", "conditions": "NIH 3T3 caspase-3 activation, apoptosis/toxicity; series mostly up to 92.2 µM", "method_in_brief": "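Mouse NIH 3T3 fibroblasts (1000/well) treated 16 h at 37 C; caspase-3/7 activity measured by Caspase-Glo 3/7 luminescence after 20 min. Normalized to DMSO and 100 uM tamoxifen; AC50 from Hill fits.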"}, "[7]": {"target": "Cytochrome P450 3A4 (Homo sapiens) (UniProt P08684)", "sequence (P08684 whole entry, looked up)": "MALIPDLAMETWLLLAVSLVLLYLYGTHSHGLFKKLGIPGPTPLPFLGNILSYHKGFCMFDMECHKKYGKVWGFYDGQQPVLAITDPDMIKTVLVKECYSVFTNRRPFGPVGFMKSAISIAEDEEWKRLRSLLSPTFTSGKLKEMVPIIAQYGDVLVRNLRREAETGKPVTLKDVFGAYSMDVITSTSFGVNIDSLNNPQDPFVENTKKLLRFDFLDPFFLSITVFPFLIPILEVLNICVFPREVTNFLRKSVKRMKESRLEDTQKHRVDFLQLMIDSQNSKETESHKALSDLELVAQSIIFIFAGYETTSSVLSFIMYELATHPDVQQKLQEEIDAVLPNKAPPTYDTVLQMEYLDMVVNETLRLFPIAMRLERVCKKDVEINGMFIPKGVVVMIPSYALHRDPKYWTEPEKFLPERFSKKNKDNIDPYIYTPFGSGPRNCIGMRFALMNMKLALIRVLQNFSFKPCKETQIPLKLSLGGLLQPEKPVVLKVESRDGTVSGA", "assay": "qHTS Assay for Inhibitors and Substrates of Cytochrome P450 3A4 (AID 884); also: nearly all actives have a fitted effect of over 50% in size; also: potency is read from the fitted curve at half-maximal effect", "conditions": "recombinant CYP3A4, Luciferin-PPXE luminescence; series mostly up to 57.1 µM", "method_in_brief": "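20 nM human CYP3A4 with 25 uM Luciferin-PPXE (at KM) in 200 mM KPO4, preincubated 10 min with compound; NADPH regeneration started a 60 min RT reaction. Luciferin detected by luminescence, normalized to 57 uM ketoconazole as full inhibition.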"}, "[8]": {"assay": "MultiTox-Fluor Cytotoxicity Assay - LYMP1-001 - Dead Cells (AID 946)", "conditions": "LYMP1-001 lymphoblastoid cells, dead-cell protease fluorescence; series mostly up to 92.2 µM", "method_in_brief": "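In this qHTS, 15 uM tetraoctylammonium bromide defined 100% and DMSO defined basal activity. Lymphoblastoid cells (LYMP1-001, 2500 per well) received compound for 16 hr at 37 C before a fluorogenic dead-cell substrate readout at 485/520 nm.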"}, "[9]": {"assay": "MultiTox-Fluor Cytotoxicity Assay - LYMP1-002 - Live Cells (AID 955)", "conditions": "LYMP1-002 lymphoblastoid live-cell protease fluorescence viability; series mostly up to 46.1 µM", "method_in_brief": "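Human lymphoblastoid LYMP1-002 cells, 2500/well, treated 16 h at 37 C in complete medium. Live-cell protease activity via GF-AFC fluorescence (Ex/Em 405/510) after 60 min reagent incubation; AC50 from Hill fits.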"}, "[10]": {"assay": "MultiTox-Fluor Cytotoxicity Assay - LYMP1-002 - Dead Cells (AID 960); also: potency is read from the fitted curve at half-maximal effect; nearly all actives have a fitted effect of over 60% in size", "conditions": "LYMP1-002 lymphoblastoid cells, dead-cell protease fluorescence; series mostly up to 46.1 µM", "method_in_brief": "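Human lymphoblastoid LYMP1-002 cells, 2500/well, treated 16 h at 37 C; dead-cell protease cleavage of bis-AAF-R110 read by fluorescence (485/520); normalized to DMSO and 15 uM tetraoctylammonium bromide; AC50 from Hill fit.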"}, "[11]": {"assay": "Cell Viability - LYMP2-009 (AID 968); also: nearly all actives have a fitted effect of over 55% in size", "conditions": "LYMP2-009 lymphoblastoid cell viability; series mostly up to 92.2 µM"}, "[12]": {"assay": "Cell Viability - LYMP2-011 (AID 969); also: nearly all actives have a fitted effect of over 60% in size", "conditions": "LYMP2-011 lymphoblastoid cells viability; series mostly up to 92.2 µM", "method_in_brief": "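2500 cells/well in complete medium, compound-treated 24 h at 37 C. Viability read as intracellular ATP by CellTiter-Glo luminescence after 30 min at room temperature. AC50 from Hill fits of qHTS concentration-response data.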"}, "[13]": {"assay": "Cell Viability - LYMP2-017 (AID 972); also: nearly all actives have a fitted effect of over 55% in size", "conditions": "LYMP2-017 lymphoblastoid cell viability; series mostly up to 92.2 µM", "method_in_brief": "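LYMP2-017 human lymphoblastoid cells (2500/well) settled 5 hr at 37 C, then exposed to compound 24 hr at 37 C in complete medium. Viability taken as intracellular ATP by CellTiter-Glo luminescence after 30 min at RT; AC50 from Hill fits.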"}, "[14]": {"assay": "Cell Viability - LYMP2-021 (AID 974); also: nearly all actives have a fitted effect of over 55% in size", "conditions": "LYMP2-021 lymphoblastoid cells viability; series mostly up to 92.2 µM", "method_in_brief": "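Human lymphoblastoid LYMP2-021 cells, 2500/well in complete medium, treated 24 hours at 37 C. Intracellular ATP by CellTiter-Glo luminescence (30 min, RT); AC50 from Hill fits of concentration-response.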"}, "[15]": {"assay": "Cell Viability - LYMP2-026 (AID 989); also: nearly all actives have a fitted effect of over 50% in size", "conditions": "LYMP2-026 lymphoblastoid cell viability, qHTS; series mostly up to 92.2 µM", "method_in_brief": "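Human lymphoblastoid LYMP2-026 cells, 2500/well, exposed to compound 24 h at 37 C in complete medium. Viability as intracellular ATP by CellTiter-Glo luminescence; AC50 from Hill fits of qHTS concentration-response.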"}, "[16]": {"target": "Vitamin D3 receptor (Homo sapiens) (UniProt P11473)", "sequence (P11473 whole entry, looked up)": "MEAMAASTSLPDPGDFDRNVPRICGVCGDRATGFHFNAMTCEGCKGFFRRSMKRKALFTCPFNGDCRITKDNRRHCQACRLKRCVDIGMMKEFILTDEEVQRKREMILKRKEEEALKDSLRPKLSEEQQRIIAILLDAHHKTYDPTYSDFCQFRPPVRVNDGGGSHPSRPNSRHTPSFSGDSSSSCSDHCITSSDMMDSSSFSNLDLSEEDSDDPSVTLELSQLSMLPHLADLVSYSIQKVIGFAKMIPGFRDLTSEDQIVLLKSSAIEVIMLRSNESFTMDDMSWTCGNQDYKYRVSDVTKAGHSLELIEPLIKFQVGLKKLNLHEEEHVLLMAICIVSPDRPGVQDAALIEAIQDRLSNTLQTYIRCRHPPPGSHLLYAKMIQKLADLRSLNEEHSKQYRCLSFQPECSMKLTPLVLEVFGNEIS", "assay": "qHTS assay for small molecule agonists of vitamin D receptor signaling (AID 588543; calls by dose curve)", "conditions": "HEK293T VDR-UAS-bla, beta-lactamase ratio, 16 h; series mostly up to 76.8 µM", "method_in_brief": "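GeneBLAzer VDR-UAS-bla HEK293T cells in 2% charcoal-stripped FBS medium were dosed with compound titrations for 16 h at 37 °C; CCF4 β-lactamase readout (405 nm ex, 460/530 nm em). EC50 and efficacy from Hill fits, normalized to 50 nM calcitriol (100%) and DMSO (0%).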"}, "[17]": {"target": "Thyroid hormone receptor beta (Homo sapiens) (UniProt P10828)", "sequence (P10828 whole entry, looked up)": "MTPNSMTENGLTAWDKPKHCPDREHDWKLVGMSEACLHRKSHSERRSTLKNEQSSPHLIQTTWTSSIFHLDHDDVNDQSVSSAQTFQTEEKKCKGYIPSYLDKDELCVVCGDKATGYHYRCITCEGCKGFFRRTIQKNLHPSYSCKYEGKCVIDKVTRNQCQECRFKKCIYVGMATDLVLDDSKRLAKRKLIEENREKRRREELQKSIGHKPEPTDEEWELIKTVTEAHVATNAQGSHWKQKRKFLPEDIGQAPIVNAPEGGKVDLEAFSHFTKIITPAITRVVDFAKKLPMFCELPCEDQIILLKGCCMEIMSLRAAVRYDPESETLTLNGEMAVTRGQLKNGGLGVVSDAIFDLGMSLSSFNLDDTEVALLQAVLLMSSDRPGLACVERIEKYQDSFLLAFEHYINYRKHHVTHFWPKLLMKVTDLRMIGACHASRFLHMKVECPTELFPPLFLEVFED", "assay": "qHTS assay for small molecule agonists of thyroid hormone receptor beta signaling (AID 588545; calls by dose curve)", "conditions": "TR-UAS-bla GripTite HEK 293, beta-lactamase ratio, agonist mode, 18 h; series mostly up to 76.7 µM", "method_in_brief": "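In this cell-based screen, titrated compounds act on HEK 293 cells held in medium with 2% charcoal/dextran FBS, NEAA and pyruvate for 18 hrs at 37 C. Responses are expressed relative to T3 (10 nM) as 100% and basal DMSO as 0%.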"}, "[18]": {"assay": "Cell Viability - BJ (AID 421; calls by dose curve; also: potency is read from the fitted curve at half-maximal effect)", "conditions": "BJ fibroblast viability, qHTS", "method_in_brief": "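Quantitative HTS: ATP depletion in BJ cells after 40 hr compound exposure in complete culture medium, detected with CellTiter-Glo; AC50 from standard Hill fits.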"}, "[19]": {"assay": "Cell Viability - N2a (AID 540); also: nearly all actives have a fitted effect of over 45% in size", "conditions": "N2a mouse neuroblastoma cell viability; activity change, negative = cytotoxicity: at 92.2 µM (top of the series)", "method_in_brief": "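Mouse neuroblastoma N2a cells, 1500/well, exposed to compounds 40 h at 37 °C in complete medium. Viability measured as cellular ATP by CellTiter-Glo luminescence; AC50 from Hill fits of concentration-response.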"}, "[20]": {"assay": "Cell Viability - LYMP2-016 (AID 984); also: nearly all actives have a fitted effect of over 55% in size", "conditions": "LYMP2-016 lymphoblastoid cell viability, qHTS; series mostly up to 92.2 µM", "method_in_brief": "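Human lymphoblastoid cells (LYMP2-016), 2500/well in complete medium, preincubated 5 hr at 37 C, then compound-treated 24 hr at 37 C. Intracellular ATP read by CellTiter-Glo luminescence after 30 min at room temperature; AC50 from Hill-equation concentration-response fits.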"}},
  "note": "A number with no mark means an inactive call. Inconclusive results are not listed. Entries that show only a call come without a potency. Activity calls are given as the source filed them. Unless noted, calls follow the shape of the dose curve; as a rule, active = well fitted curve in the direction sought with a large enough effect; inconclusive = small, poorly fitted or top-dose-only effect, or another doubt; inactive = no such curve, though single readings can be large; an effect the other way counts as inactive or inconclusive.",
  "data": [
    {"smiles": "Cc1ccc(OP(=O)(Oc2ccc(C)cc2)Oc2ccc(C)cc2)cc1", "values": [
      {"measurement": "Potency", "setting": "[1]", "value": "> 92", "unit": "µM"},
      {"measurement": "outcome", "setting": "[2]", "value": "inactive"},
      {"measurement": "caspase-3 activation", "setting": "[3]", "value": 1.7, "unit": "%"},
      {"measurement": "outcome", "setting": "[4]", "value": "inactive"},
      {"measurement": "outcome", "setting": "[5]", "value": "inactive"},
      {"measurement": "Potency", "setting": "[6]", "value": "inactive"},
      {"measurement": "Potency", "setting": "[7]", "value": "7.94 µM (active)"},
      {"measurement": "outcome", "setting": "[8]", "value": "inactive"},
      {"measurement": "outcome", "setting": "[9]", "value": "inactive"},
      {"measurement": "Potency", "setting": "[10]", "value": "25.1 µM (active)"},
      {"measurement": "Potency", "setting": "[11]", "value": "inactive"},
      {"measurement": "Potency", "setting": "[12]", "value": "inactive"},
      {"measurement": "Potency", "setting": "[13]", "value": "inactive"},
      {"measurement": "Potency", "setting": "[14]", "value": "inactive"},
      {"measurement": "Potency", "setting": "[15]", "value": "inactive"},
      {"measurement": "outcome", "setting": "[16]", "value": "inactive"},
      {"measurement": "Potency", "setting": "[17]", "value": "inactive"}
    ]},
    {"smiles": "CCCCNC(=O)n1c(NC(=O)OC)nc2ccccc21", "values": [
      {"measurement": "Potency", "setting": "[18]", "value": "> 92", "unit": "µM"},
      {"measurement": "Potency", "setting": "[1]", "value": "> 92", "unit": "µM"},
      {"measurement": "Potency", "setting": "[19]", "value": "inactive"},
      {"measurement": "caspase-3 activation", "setting": "[3]", "value": 7.08, "unit": "%"},
      {"measurement": "outcome", "setting": "[4]", "value": "inactive"},
      {"measurement": "outcome", "setting": "[5]", "value": "inactive"},
      {"measurement": "Potency", "setting": "[6]", "value": "inactive"},
      {"measurement": "Potency", "setting": "[7]", "value": "inactive"},
      {"measurement": "outcome", "setting": "[8]", "value": "inactive"},
      {"measurement": "outcome", "setting": "[9]", "value": "inactive"},
      {"measurement": "Potency", "setting": "[11]", "value": "inactive"},
      {"measurement": "Potency", "setting": "[12]", "value": "inactive"},
      {"measurement": "Potency", "setting": "[13]", "value": "inactive"},
      {"measurement": "Potency", "setting": "[14]", "value": "inactive"},
      {"measurement": "Potency", "setting": "[20]", "value": "inactive"},
      {"measurement": "outcome", "setting": "[16]", "value": "inactive"},
      {"measurement": "Potency", "setting": "[17]", "value": "inactive"}
    ]}
  ]
}
